tim10-1 inh – growth inhibitors of tim10-1 mutant yeast, primary screen, luminescence, uHTS. S. cerevisiae tim10-1 ts strain growth, BacTiter-Glo, 24 h. AID 463190, 2010. 330,000 tested, 2.2% active. inhibition, % at 20 µM;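 active = inhibition of at least 40%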;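 note: mutant grown at 25 °C; 0% = DMSO wells with yeast and 100% = wells holding no yeast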
TIM10 inh – growth inhibitors of isogenic TIM10 control yeast, primary screen, counter-screen for tim10-1 yeast inhibitor project, luminescence, uHTS; S. cerevisiae TIM10 strain growth, BacTiter-Glo luminescence, 24 h; 330,000 tested, 1.4% active; inhibition, % at 10 µM; AID 463195, 2010;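 active = inhibition of 40% or more at the single tested concentration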;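 note: wild-type TIM10 isogenic control strain grown at permissive 25 °C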
tim23-1 inh – growth inhibitors of tim23-1 mutant yeast, primary screen, luminescence, uHTS; inhibition, % at 20 µM; 330,000 tested, 1.3% active; AID 463212, 2010; S. cerevisiae tim23-1 growth, BacTiter-Glo luminescence, 24 h;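 active = growth inhibition of the mutant yeast at or above 50%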;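 note: temperature-sensitive mutant grown at 25 °C; plate controls were DMSO-treated mutant yeast for no effect and medium wells lacking yeast for full effect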
Mdm2-MdmX inh – inhibitors of human Mdm2-MdmX association, primary screen, cell-based, luminescence, split luciferase, SaOS-2, uHTS; inhibition, % at 8 µM; SaOS-2 split-luciferase Mdm2/MdmX complementation; Protein Mdm4 (Homo sapiens) + E3 ubiquitin-protein ligase Mdm2 (Homo sapiens), …; 330,000 tested, 3% active;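 active = inhibition of at least 50% at 8 µM in the primary screen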
Target sequence (O15151 whole entry, looked up): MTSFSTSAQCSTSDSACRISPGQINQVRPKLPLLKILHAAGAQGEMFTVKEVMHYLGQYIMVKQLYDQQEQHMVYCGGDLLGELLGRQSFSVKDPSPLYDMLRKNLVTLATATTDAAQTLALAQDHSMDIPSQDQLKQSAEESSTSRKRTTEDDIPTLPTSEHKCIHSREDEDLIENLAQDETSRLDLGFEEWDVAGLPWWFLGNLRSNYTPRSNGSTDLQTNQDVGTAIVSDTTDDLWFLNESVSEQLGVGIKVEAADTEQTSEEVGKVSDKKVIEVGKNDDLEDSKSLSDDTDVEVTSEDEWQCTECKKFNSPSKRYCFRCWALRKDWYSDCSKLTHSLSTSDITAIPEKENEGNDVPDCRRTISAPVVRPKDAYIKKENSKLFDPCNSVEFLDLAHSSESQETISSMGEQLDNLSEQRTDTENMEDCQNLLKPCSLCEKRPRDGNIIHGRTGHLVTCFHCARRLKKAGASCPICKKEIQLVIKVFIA
Target sequence (Q00987 whole entry, looked up): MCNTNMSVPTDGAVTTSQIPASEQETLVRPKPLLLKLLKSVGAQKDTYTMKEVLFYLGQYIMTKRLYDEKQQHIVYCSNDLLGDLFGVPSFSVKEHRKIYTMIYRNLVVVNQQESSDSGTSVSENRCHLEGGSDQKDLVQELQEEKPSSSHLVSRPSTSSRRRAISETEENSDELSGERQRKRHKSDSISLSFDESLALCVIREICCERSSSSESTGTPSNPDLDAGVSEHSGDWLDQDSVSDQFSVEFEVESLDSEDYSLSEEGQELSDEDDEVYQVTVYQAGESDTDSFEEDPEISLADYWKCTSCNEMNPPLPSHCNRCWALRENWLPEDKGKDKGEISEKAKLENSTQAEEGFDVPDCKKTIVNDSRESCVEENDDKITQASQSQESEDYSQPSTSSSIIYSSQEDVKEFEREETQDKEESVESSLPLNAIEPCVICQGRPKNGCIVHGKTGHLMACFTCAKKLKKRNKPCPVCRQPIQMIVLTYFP
MPTP inh – mitochondrial permeability transition pore inhibitors, primary screen, biochemical, isolated mouse mitochondria, absorbance. Ca2+ swelling absorbance, 30 min. inhibition, % at 10 µM. 360,000 tested, 1.4% active. AID 602449, 2012;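 active = inhibition of 50% or more, scaled per plate between neutral and stimulator controls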;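 note: 0% = DMSO wells given calcium and 100% = 1 mM EGTA wells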
MPTP counter – fluorescence retest of MPTP screen hits in isolated mitochondria, single concentration. membrane potential, Rhodamine 123 fluorescence. inhibition, % at 10 µM. 5,000 tested, 78% active. shares compounds with MPTP inh; in the data active = inhibition above about 22%;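 note: 0% = DMSO vehicle and 100% = positive control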
MPTP abs DR – mitochondrial permeability transition pore inhibitors, dose response, biochemical, absorbance, uHTS hits | shares compounds with MPTP inh | isolated mitochondria swelling | IC50, µM | 780 tested, 58% active | AID 651561, 2012; in the data active = IC50 below about 20 µM
MPTP cs DR – fluorescent counter-screen in isolated mitochondria, dose response, counter-screen for MPTP inhibitor project, biochemical, fluorescence, uHTS hits | shares compounds with MPTP inh | isolated mitochondria counterscreen, fluorescence read-out | IC50, µM | 780 tested, 49% active | AID 651564, 2012; in the data active = IC50 below about 80 µM
An asterisk follows results filed as active; i = inactive; / = no result shown. In the library only some 6.3% were active in any assay of this set; here they are far more common.

SMILES	tim10-1 inh	TIM10 inh	tim23-1 inh	Mdm2-MdmX inh	MPTP inh	MPTP counter	others
Cc1nc(NC(=O)C(C)(C)C)sc1-c1csc(N)n1	/	/	/	/	0	/
Cc1nnc2ccc(Oc3ccc(-c4ccccc4)cc3)nn12	22	12	17	15	74*	66*
Cc1cc([N+](=O)[O-])ccc1NC(=O)/C=C/c1cccs1	18	21	-1	-41	83*	31*
CC(C)[C@@H]1Cc2[nH]n(C)c(=O)c2[C@H](c2ccc(Cl)cc2)O1	/	/	/	/	1	/
CCn1cc(CN(C)S(=O)(=O)c2ccc3ccccc3c2)c(C)n1	14	10	34	27	91*	85*
CCOC(=O)c1c(C)oc(NC(=O)COc2ccc(Cl)cc2C)c1C#N	10	8	13	4	70*	51*
COc1ccc(-c2ocnc2C(=O)NCc2nn(-c3ccccc3)nc2C)cc1	8	10	1	44	98*	87*
CC1(C(=O)NS(=O)(=O)C2CC2)CCN(C(=O)c2ccc(F)cc2Cl)C1 (configuration not stated)	/	/	/	/	0	/
Fc1cccc(/C=N/Nc2nncc3ccccc23)c1	10	18	18	-241	3	/
O=C(C1CCC1)N1CCc2cc(S(=O)(=O)NC3CCCC3)ccc21	16	1	2	19	-1	/
COc1ccc(C(N)c2csc(Nc3ccc(C(F)(F)F)cn3)n2)cc1 (configuration not stated)	/	/	/	/	4	/
Cc1ccc(NC(=O)c2cc3ccccc3cc2O)cc1	-6	10	18	-33	70*	73*
CCOC(=O)Cc1csc(SCC(=O)c2c(N)n(CC(C)C)c(=O)n(C)c2=O)n1	20	7	13	15	78*	24*
O=C(NCc1ccncc1)Nc1cccc([N+](=O)[O-])c1	-6	0	8	22	91*	73*
O=C(Nc1cccc(Br)c1)Oc1cccc2cccnc12	/	/	/	/	75*	102*
CCOP(=O)(OCC)C(Nc1ccccc1)c1ccccc1C(F)(F)F (configuration not stated)	16	30	37	5	-2	/
CCc1ccc(Nc2cc(C(=O)NCCCN3CCOCC3)c3ccccc3n2)cc1	-3	-7	-15	13	52*	-25	MPTP abs DR=i;MPTP cs DR=>80
COc1cccc(CN(C)C(=O)c2cc(COc3ccc4ncccc4c3)on2)c1	31	7	34	7	97*	97*
COc1cccc(C#Cc2cnc3c(c2)C(=O)N([C@@H](C)CO)C[C@H](C)[C@H](CN(C)C(=O)C2CCC2)O3)c1	/	/	/	/	0	/
O=C(Nc1cccc([N+](=O)[O-])c1)c1ccc(CSc2ccccc2)cc1	7	-11	-16	17	78*	86*
Nc1nc(C23CC4CCC(CC(C4)C2)C3)cs1	38	33	35	18	64*	-4	MPTP abs DR=i;MPTP cs DR=>80
COc1cccc(C(O)c2ncc(-c3ccc(C(F)(F)F)cc3)[nH]2)c1 (configuration not stated)	/	/	/	/	2	/
O=[N+]([O-])c1ccc(NN=Cc2cc(Br)ccc2O)nc1	/	/	/	/	75*	59*
OC[C@@H]1CN(Cc2ccco2)C[C@H](n2cnc3c(N4CCOCC4)ncnc32)O1	/	/	/	/	2	/
COc1ccc(NC(=O)Cn2c([N+](=O)[O-])cnc2C)c(OC)c1	/	/	/	/	0	/
SMILES	tim10-1 inh	TIM10 inh	tim23-1 inh	Mdm2-MdmX inh	MPTP inh	MPTP counter	others
COC(=O)c1sccc1NC(=O)/C=C/c1c(Cl)cccc1Cl	6	5	14	12	1	/
O=C(CSc1nnnn1C1CC2CCC1C2)Nc1ccnc2ccccc12 (configuration not stated)	14	-19	15	37	98*	101*
O=C(Nc1ccccc1)Nc1ccc(Cl)nc1Cl	14	-3	11	-14	73*	88*
CCOC(=O)c1csc(NC(=O)Nc2cccc(Cl)c2)n1	14	6	9	37	97*	84*
CC(C)(C)c1cc(C(=O)NNC(=O)Nc2cccc(Cl)c2)n(Cc2ccccc2)n1	5	6	2	24	71*	79*
CCOC(=O)c1sc(NC(=O)c2ccc(S(=O)(=O)N3CCCCC3)cc2)nc1-c1ccccc1	7	3	2	17	50*	32*
Cc1cc(C)n2nc(SCc3ccc(F)cc3Cl)nc2n1	2	15	37	0	0	/
CC1(C)CC(=O)C2=C(C1)c1c(ccc3ccccc13)NC2c1cc([N+](=O)[O-])cc([N+](=O)[O-])c1O (configuration not stated)	34	27	22	0	73*	57*
CCOC(=O)c1cn(-c2ccccc2)nc1-c1cccnc1	40	16	-22	-28	-1	/
CCN(Cc1ccccc1)S(=O)(=O)c1ccc(C(=O)N(CCCN(C)C)c2nc3c(F)cccc3s2)cc1	-14	-40	-10	17	0	/
O=c1oc2ccccc2c(NCc2ccc(Cl)cc2)c1[N+](=O)[O-]	10	6	21	9	54*	73*
CCOc1ccc(C(C)NC(=S)NCc2ccc(Cl)cc2)cc1 (configuration not stated)	-30	2	28	29	60*	94*
O=C(NCCCN1CCCC1=O)Nc1ccc(F)c(Cl)c1	13	10	-4	-37	84*	92*
COc1ccc(-c2csc(C(C)(O)c3cccc(F)c3)n2)cn1 (configuration not stated)	/	/	/	/	0	/
S=C(Nc1ccc(Oc2ccccc2)cc1)NC1CCCCCC1	/	/	/	/	96*	89*
Cc1cc(NC(=S)Nc2cccnc2)ccc1Br	3	11	6	-6	88*	72*
CC(Sc1nc(N)cc(=O)[nH]1)C(=O)Nc1sc2c(c1C#N)CCCC2 (configuration not stated)	4	-8	4	34	76*	94*
O=c1oc2ccccc2c(O)c1Cc1cc(Cl)c2cccnc2c1O	19	5	8	28	42	/
CCc1nc2cc(NC(=O)C3(C)CCCN(C(C)C)C3)ccc2o1 (configuration not stated)	/	/	/	/	0	/

Screening data from PubChem BioAssay.
